# The list is not random: actives were taken first. Their share in the collection is about 17%.
# TDP1 block: inhibitors of human tyrosyl-DNA phosphodiesterase TDP1. AID 485290. Potency, µM (highest dose often 130 µM), inactives show top-dose activity change, negative = inhibition, hits mostly inhibitors. recombinant TDP1, AlphaScreen DNA substrate cleavage. actives 0.28% (n = 350,000). Q9NUW8; further: on the % scale 0 is the no-effect control and ±100 the full control effect; nearly all actives have a fitted effect of over 40% in size
#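 Signal: AlphaScreen proximity between streptavidin donor and anti-FITC acceptor beads on intact substrate. Reaction: Tdp1 1 nM, substrate 15 nM final, 5 min RT after 15 min compound preincubation.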
# ClpP mod: qHTS Assay for Activators of ClpP; actives 1.9% (n = 340,000); Potency, µM (doses to about 57.5 µM), for the others: at the highest dose activity change, negative = active; purified B. subtilis ClpP, FRET peptide cleavage, 20 min; ATP-dependent Clp protease proteolytic subunit (Bacillus subtilis (strain 168)), P80244; AID 651965, 2013; active means well fitted falling curve with a large enough effect; inconclusive means small, poorly fitted or top-dose-only effect; inactive means no such curve, though single readings can be large or run the other way; further: the source files actives as falling curves though it sought activators and does not explain the sign; nearly all actives have a fitted effect of over 65% in size
#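 ClpP 10 microg/mL final, pH 8 Tris/KCl buffer with BSA, glycerol, Tween-20; compound pinned in; FRET-FV substrate; RT 20 min; Ex320/Em430; ΔFRET vs ADEP 5.8 microM, DMSO, no enzyme.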
# TDP1 cell noCPT: qHTS for Inhibitors of human tyrosyl-DNA phosphodiesterase 1 (TDP1): qHTS in cells in absence of CPT | DT40 Tdp1-/- hTDP1 cells, no CPT, ATP luminescence, 48 h | Potency, µM (titrated, usually from 46.2 µM), without a hit: at the highest dose activity change, negative = growth inhibition, usual class: inhibitors | actives 15% (n = 420,000) | AID 686978, 2013; further: on the % scale 0 is the no-effect control and ±100 the full control effect; nearly all actives have a fitted effect of over 55% in size
#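 Compound effects on proliferation are scored in DT40 Tdp1-/-;hTDP1 cells in the absence of CPT. ATP levels (CellTiter-Glo luminescence) are recorded after a ≥48 hr, 37 °C incubation.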
# DT40 TDP1 CPT: growth inhibition of DT40 Tdp1-/-;hTDP1 cells with camptothecin (screen for TDP1 inhibitors). chicken DT40 Tdp1-/-;hTDP1 cells + 20 nM CPT, ATP luminescence, 48 h. Potency, µM (top dose mostly 46.2 µM), without a hit: at the highest dose activity change, negative = growth inhibition, hits mostly inhibitors. actives 12% (n = 420,000). AID 686979; further: on the % scale 0 is the no-effect control and ±100 the full control effect; nearly all actives have a fitted effect of over 55% in size
#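 Chicken DT40 Tdp1-/- cells stably complemented with human TDP1 were seeded at 400 cells/well in medium containing 20 nM camptothecin, exposed to pin-transferred compounds, and grown at 37 °C for at least 48 hr. Viability was read as ATP luminescence.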
# ClpP validation: inhibits B. subtilis ClpP protease, hit validation. shares compounds with ClpP mod. purified B. subtilis ClpP, FRET-FV substrate cleavage, 20 min. Potency, µM (highest dose often 57.5 µM), inactives show at the top dose activity change, negative = inhibition, usual class: inhibitors. actives 40% (n = 470); further: on the % scale 0 is the no-effect control and ±100 the full control effect; nearly all actives have a fitted effect of over 70% in size
# An asterisk follows results filed as active; ? = inconclusive; . = no result given; [ ] = another dose, or the depositor's remark. Unless noted, the call rests on the fitted dose curve; in most records, active means well fitted curve in the direction sought with a large enough effect; inconclusive means small, poorly fitted or top-dose-only effect, or another doubt; inactive means no such curve, though single readings can be large; an effect the other way counts as inactive or inconclusive. Potency means the concentration at half of the fitted maximal effect.
SMILES,TDP1 block,ClpP mod,TDP1 cell noCPT,DT40 TDP1 CPT,ClpP validation
COc1cc(/C=C2/CC(C)OC2=O)c([N+](=O)[O-])cc1OC (centres undefined),4%,-3%,?,0%,.
Brc1cccc(-c2nnn3c2nc(NCc2ccc4c(c2)OCO4)c2ccccc23)c1,-4%,23%,?,?,?
Cc1ccc(N(C)S(=O)(=O)c2cccc(C(=O)NCC(c3cccs3)N3CCOCC3)c2)cc1 (centres undefined),.,2%,?,?,.
COc1ccc(-c2nc3ccccc3s2)cc1NC(=O)c1cccc(F)c1,-6%,74%,?,?,?
CCN(CC)c1ccc(-c2nnc(SCC(=O)NCc3ccco3)n2C)cc1,.,-1%,?,?,.
C[C@H](NCCC(c1ccccc1)c1ccccc1)c1ccccc1,9%[21 µM],.,.,.,.
CC(=O)n1cc([C@@H]2C=C(C(=O)N3CCN(Cc4ccccc4)CC3)O[C@H](OCc3ccc(CO)cc3)C2)c2ccccc21,6%,-1%,8.2µM*,8.2µM*,.
COCCNC(=O)C(c1cccs1)N(C(=O)Cn1nnc2ccccc21)c1ccccc1 (centres undefined),3%,2%,-9%,-16%,.
COc1cccc(NC(=O)COc2ccccc2C(=O)Nc2ccccc2)c1,.,3%,?,?,.
CCCCN(C)c1c(C)nc2ccc(C(=O)NCc3cccs3)cn12,.,-6%,?,?,.
Cc1ccc(Cl)cc1NC(=O)c1oc2c(c1C)-c1[nH]ncc1CC2,6%,-11%,?,?,.
CN1C(=O)[C@H]2[C@@H](c3ccccc3)N[C@]3(CCCN(Cc4ccc(F)cc4)C3=O)[C@H]2C1=O,.,0%,-23%,-4%,.
C=CCNC(=S)N1CCC(C(=O)c2ccc(Cl)cc2)CC1,5%,-4%,?,16µM*,.
COc1ccc(NC(=O)C2=C(C)Nc3nc(SCc4ccc(C)cc4C)nn3C2c2cccc(OC)c2OC)cc1 (centres undefined),3%,81%,-20%,-11%,-19%
COc1cc2c(C#CCCO)c(-c3ccc(C#N)cc3)oc(=O)c2cc1OC,2%,3%,?,-20%,.
Cc1ccc2[nH]c(CSc3nnc(NC(=O)c4ccc(Cl)cc4)s3)cc(=O)c2c1,8%,-5%,-15%,-2%,.
c1cnc2c(-c3nccc4c3[nH]c3ccccc34)cccc2c1,13%,.,-11%[9.04 µM],17%[9.04 µM],.
CCN(CC)CCCNC(=O)c1ccc(S(=O)(=O)Nc2ccc(C)c(C)c2)cc1,0%[56.1 µM],1%,16µM*,?,.
COc1ccc(-c2coc3cc(OC(C)=O)c(OC)cc3c2=O)cc1,0%,34%,-20%,-1%,-6%
O=C(Cc1cccs1)Nc1ccc(-c2nnc(-c3ccccc3)o2)cc1,.,8.9µM*,-30%,-21%,12µM*
CN(C)CC(O)Cn1c2ccc(Br)cc2c2cc(Br)ccc21 (centres undefined),7%,.,.,.,.
CC1CN(C(=O)Nc2ccc3c(c2)OCCO3)CC(C)O1 (centres undefined),-3%,3.5µM*,11%,5%,-1%
CCCn1c(=O)c(C(=O)Nc2ncccc2O)c(O)c2ccccc21,.,0%,-3%,-15%,.
c1ccc(Oc2cc(-n3cncn3)ncn2)cc1,1%,2.8µM*,-7%,-7%,0%
COc1ccccc1NC(=O)Cn1c(C)cc(C)c(C#N)c1=O,-1%,-22%,11%,-5%,.
SMILES,TDP1 block,ClpP mod,TDP1 cell noCPT,DT40 TDP1 CPT,ClpP validation
COc1ccc(NS(=O)(=O)c2ccc(C)c(C(=O)NNC(=O)c3ccccc3O)c2)cc1,1%,72%,?,?,0%
COC(=O)C[C@H]1c2cc(C(F)(F)F)ccc2S(=O)(=O)N1C(C)(C)C,.,0%,?,?,.
Cc1cc(C)c(S(=O)(=O)Nc2ccc(-c3ccc(N4CCCCCC4)nn3)cc2)cc1C,8%,-11%,?,?,.
C#CCOCCOCCOCCNc1nc(N2CCN(C(=O)[C@H](CC(N)=O)n3cc(C(N)[C@H](C)CC)nn3)CC2)nc(N2CCN(C(=O)[C@H](CC(N)=O)n3cc(C(N)[C@@H](C)CC)nn3)CC2)n1 (some centres undefined),0%,1%,-24%,2%,.
COC(=O)[C@@H]1CCCN1Cc1ccc2c(c1)CN(Cc1ccc(OC)c(C)c1)CCO2,.,.,-11%,-1%[9.04 µM],.
COc1ccc(S(=O)(=O)Nc2ccc3c(c2)[C@H]2C[C@H](CC(=O)NCC4CC4)O[C@@H](CO)[C@H]2O3)cc1,.,-3%,?,-23%,.
O=c1n(Cc2ccc(Cl)cc2)c2sc3c(c2c2ncnn12)CCCC3,2%,2.8µM*,15µM*,?,-3%
COc1ccc([C@H]2CC(=O)C=C(c3ccc4c(c3)OCO4)C2)cc1OC,5%,-8%,?,?,.
CNC(=S)NNC(=O)c1ccc2c(c1)OCO2,4%,6%,4%,1%,.
CCc1ccc(NC(=O)c2sc3nc(C)cc(C)c3c2NC(=O)c2ccccc2OC)cc1,8%,41%,.,.,24µM*
CCC(=O)n1nc(-c2ccccc2)nc1NCc1ccccc1,1%,38%,-19%,-22%,6%
COc1ccc(NC(=O)Cn2nnc(C(=O)NCc3ccc4c(c3)OCO4)c2N)cc1,-5%,-16%,-11%,-4%,.
O=C(Nc1nnc(-c2ccncc2)s1)C1CCCO1 (centres undefined),-6%,6.3µM*,-14%,-9%,12µM*
CC1(C)CC(NS(=O)(=O)c2ccc(C(C)(C)C)cc2)CC(C)(C)N1,.,.,?,-30%,.
COc1ccccc1C(=O)Nc1ccc(-c2nc3ccccc3s2)c(C)c1,3%,2µM*,?,?,-1%
COc1nc(Nc2ccc(-c3nc4ccccc4o3)cc2)nc(N2CCOCC2)n1,.,8.9µM*,-54%,-61%,19µM*
Cc1c(C(=O)N2CCOCC2)sc2ncn(CC(=O)N3CCC(C)CC3)c(=O)c12,3%,3.2µM*,4%,2%,-1%
COc1ccc(Cl)c2sc(N(CCN(C)C)C(=O)CCS(=O)(=O)c3ccc(C)cc3)nc12,-14%[0.505 µM],.,?,?,.
COc1ccc(-c2cc(C(=O)NCCc3ccccc3)c3c(-c4ccccc4)[nH]nc3n2)cc1OC,-3%,395%,?,16µM*,24µM*
COCCNC(=S)N=Nc1c(O)[nH]c2ccc([N+](=O)[O-])cc12,3%,.,?,7%,.
CCCCN(C)CCNC(=O)C1CCCN(S(=O)(=O)c2ccc3c(c2)oc(=O)n3C)C1 (centres undefined),1%,0%,-24%,-23%,.
O=S(=O)(Nc1ccc(-c2ccc(N3CCCCCC3)nn2)cc1)c1ccc(C(F)(F)F)cc1,-5%,-8%,?,12µM*,.
COc1cccc(-c2nc(-c3ccc(NC(=O)c4cccs4)cc3)no2)c1,-8%,41%,?,?,?
